FBW7 activator: human FBW7 E3 ligase activation, primary screen | Q969H0 | AlphaScreen FBW7–phospho-cyclin E peptide binding, activator screen | normalized activity (activation), % at 26.1 µM | actives 0.13% (n = 650,000); in the data active = normalized activity above about 1.9%;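 also: purified mutant Fbw7 with reduced substrate affinity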
MITF primary: human MITF inhibition, primary screen; O75030; AlphaScreen MITF homodimerization, bead proximity signal; inhibition, % at 2.6 µM; actives 0.91% (n = 650,000); in the data active = inhibition above about 50%;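 also: 0% = vehicle wells with protein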
Target sequence (O75030 whole entry, looked up): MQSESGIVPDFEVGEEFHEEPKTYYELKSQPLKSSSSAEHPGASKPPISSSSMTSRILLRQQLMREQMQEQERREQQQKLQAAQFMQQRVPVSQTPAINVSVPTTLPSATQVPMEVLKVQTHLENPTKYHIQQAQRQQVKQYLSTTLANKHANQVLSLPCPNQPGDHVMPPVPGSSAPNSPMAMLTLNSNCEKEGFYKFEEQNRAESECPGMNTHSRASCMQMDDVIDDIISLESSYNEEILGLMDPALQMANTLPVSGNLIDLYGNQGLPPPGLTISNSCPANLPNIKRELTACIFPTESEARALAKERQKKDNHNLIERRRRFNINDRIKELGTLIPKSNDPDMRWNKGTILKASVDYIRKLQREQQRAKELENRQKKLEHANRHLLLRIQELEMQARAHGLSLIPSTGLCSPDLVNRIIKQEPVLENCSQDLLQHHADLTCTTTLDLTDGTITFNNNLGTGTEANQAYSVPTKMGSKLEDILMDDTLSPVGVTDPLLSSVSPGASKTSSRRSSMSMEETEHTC
TEAD-YAP inh: TEAD-YAP interaction inhibition. inhibition, % at 9.12 µM. AID 1259422. HEK-TIYL cells, TEAD-Gal4/YAP UAS-luciferase luminescence. actives 1.4% (n = 640,000); in the data active = inhibition above about 32%;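 also: 0% = median of test compound wells and 100% = reference inhibitor wells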
GPR151 activ: human GPR151 activation; Q8TDV0; PathHunter beta-arrestin GPR151 cells, luminescence; actives 1% (n = 650,000); AID 1508602; activation, % at 11.2 µM; in the data active = activation above about 4.9%;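 also: 0% = median of compound wells and 100% = cells with positive control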
Numbers without * were called inactive; ! = not active in a repeat. Most compounds without a hit are left out; they make up all but 3.4% or so of the library.

SMILES	FBW7 activator	MITF primary	TEAD-YAP inh	GPR151 activ
Cc1ccc(C(=O)Nc2nnc(SCC(=O)NCC3CCCO3)s2)cc1 (stereo not drawn)	0	-1	42*	0
Cc1nc(NCC2CC2)sc1-c1ccn(CCN2CCOCC2)n1	0	-7	-5	0
CCn1ncc(C2=NOC(C(=O)NCc3ccco3)C2)c1C (stereo not drawn)	0	-20	45*	0
CCOC(=O)C1=C(C)N=c2s/c(=C\c3ccc(OC)cc3)c(=O)n2C1c1ccccc1OC (stereo not drawn)	0	3	-5	0
COc1ccc(C2=NN(C(=O)c3cc(OC)c(OC)c(OC)c3)C(c3ccc(C)cc3)C2)cc1OC (stereo not drawn)	0	3	46*	-1
NC(=O)c1ccc(-c2nc(NCCc3ccc(O)cc3)c3ncn(-c4ccccc4)c3n2)cc1	0	-4	66*	-1
O=C(Nc1ccc(O)cc1)c1ccc2ccccc2c1	0	-2	47*	-1
COc1ccc(Nc2nccc(-c3cncc(N4CCOCC4)c3)n2)cc1OC	0	-11	47*	2
COc1ccc(C2CC(c3c(-c4ccccc4)c4cc(Br)ccc4[nH]c3=O)=NN2C(C)=O)cc1 (stereo not drawn)	0	2	16	2
Cc1ccnc(NC(=O)c2ccc(N3CCCCS3(=O)=O)cc2)c1	0	1	88*	-9
COc1cccc2cc(C(=O)Nc3ccccc3)c(=Nc3ccc(F)cc3)oc12	0	0	-40	0
CN(c1ccccc1)c1ccc(/C=C/[N+](=O)[O-])cc1	0	-7	34*	-1
COC1=C(O)C(=O)c2c(cc3oc(C(C)=O)c(O)c3c2O)C1=O	0	76*	2	-1
COc1cc(/C=N/NC(=O)C(=O)Nc2cc(C)ccc2C)cc(OC)c1OC	0	-3	5	1
CCC(Nc1ccc(Br)cc1)C(=O)N/N=C/c1ccc(O)cc1O (stereo not drawn)	0	18	76*	0
CCOc1ccc(-c2cn3ccsc3n2)cc1	0	12	43*	-2
Cc1nonc1OCCCNc1ccc([N+](=O)[O-])cc1	1	4	17	-1
CC(=O)CCCC(C)CCCC(C)CCCC(C)C (stereo not drawn)	0	-1	-6	2
Cc1ccc2c(c1)C(c1ccccc1)CC(C)N2C(=O)c1ccco1 (stereo not drawn)	0	-1	50*	0
CC(C)(C)c1ccc(C(=O)Nc2nnc(SCC(=O)O)s2)cc1	0	-8	71*	-1
Cc1cc(=O)[nH]c(N/N=C/c2c(O)ccc3ccccc23)n1	-1	62*	89*	-1
COc1ccccc1CCN1C(=O)CCC1CCNCc1ccccc1 (stereo not drawn)	0	-7	-5	-2
COc1ccc(-c2nc(NCCCN3CCCC3=O)c3ncn(-c4ccsc4)c3n2)cn1	0	-4	49*	0
COc1ccc(S(=O)(=O)OCC(F)(F)[N+](=O)[O-])cc1Br	0	-1	44*	1
CC1(C)CC(=O)C2=C(C1)N(c1ccccc1)C(=O)CC2c1cccc([N+](=O)[O-])c1 (stereo not drawn)	0	2	2	3
SMILES	FBW7 activator	MITF primary	TEAD-YAP inh	GPR151 activ
Cc1sc2ncnc(Sc3nnc(N)s3)c2c1C	0	0	37*	1
O=C(CCc1ccccc1)Nc1ccc(Oc2ccc3c(c2)C(=O)NC3=O)cc1	0	-3	52*	0
COCCCNC(=O)c1cnc(N2CCN(c3ccccc3OC)CC2)c2ccccc12	0	13	38*	-1
CCCOC(=O)C1=C(C)NC2=C(C(=O)CC(c3ccc(OC)c(OC)c3)C2)C1c1cccc(Cl)c1 (stereo not drawn)	1	8	35*	0
Cc1cc(C(=O)N2CCOCC2)c(C)o1	0	15	-8	0
COc1ccc(S(=O)(=O)Nc2ccc(OC)cc2OC)cc1	0	-1	61*	0
Oc1ccc(CCNc2nc(Nc3ccc4ncccc4c3)nc3c2ncn3-c2ccccc2)cc1	0	1	46*	0
CC1CCc2c(sc(NC(=O)c3ccccc3)c2C(=O)O)C1 (stereo not drawn)	0	16	70*	-4
CCOC(=O)c1c(NC(=O)C2CC2c2ccccc2)sc(C)c1C (stereo not drawn)	0	-11	-6	1
O=C(N1CCCCC1)n1nnc2ccccc21	1	2	75*	0
COC(=O)c1ccc(NC(=O)CN2CCN(C(=O)c3ccco3)CC2)cc1	0	2	24	-1
COc1ccc(CC(=O)Nc2ccc(-c3nnc(-c4ccccc4)o3)cc2)cc1OC	0	22	-16	-1
O=C(NNC(=S)NCc1ccccc1)c1ccc(O)cc1	0	11	3	0
Cc1ccccc1C(=O)OCC(=O)c1cc(C)n(Cc2ccco2)c1C	0	14	69*	-1
COC(=O)c1ccccc1N=C/C(C(=O)C(F)(F)F)=C(\O)c1cccs1	0	5	-16	-1
COc1cc(/C=N\Nc2ccc([N+](=O)[O-])cn2)c(Br)cc1O	20*	-3	8	2
CNC(=O)c1ccccc1Nc1cc(NC(=O)Cc2ccc(N)cc2)ncc1C(F)(F)F	1	-17	79*	-1
CCN(CC)CCCNCC(=O)Nc1nc(C)cs1	0	15	95*	-5
CNC(=O)c1ccc(CS(=O)(=O)c2ccc(Cl)cc2)o1	0	3	0	0
CCCCCC1CCC(c2ccc(C(=O)NNC(=O)c3ccccc3Cl)cc2)CC1 (stereo not drawn)	0	3	3	3
N#CC1=C2SCN(c3ccccc3)CN2C(=O)CC1c1ccccc1[N+](=O)[O-] (stereo not drawn)	0	7	4	0
CC(C)N(CCNc1nc(Nc2cccnc2)nc2c1ncn2-c1ccsc1)C(C)C	0	-5	35*	1
COC(=O)N1CCN(Cc2ccc3c(c2)OCO3)CC1	1	2	-8	-1
CCC1=NN2C(=N)/C(=C/c3cc(Br)c(OCCOc4ccc(C(C)(C)C)cc4)c(OC)c3)C(=O)N=C2S1	0	4	-16	3
O=c1cc(-c2ccc(O)cc2)oc2c(C3O[C@H](CO)[C@@H](O)[C@H](O)[C@H]3O)c(O)cc(O)c12 (stereo partly drawn)	0	32	-8	-1
SMILES	FBW7 activator	MITF primary	TEAD-YAP inh	GPR151 activ
O=C(NCCCO)c1cc2ccccc2oc1=O	0	-5	-11	0
CCNC(=O)N1CCCC(N2CCN(Cc3ccc4c(c3)OCO4)CC2)C1 (stereo not drawn)	0	9	-2	0
N#Cc1cc(-c2ccnc(Nc3ccc(-n4cnc(-c5ccccn5)n4)cc3)n2)cc(N2CCCC(O)C2)c1 (stereo not drawn)	0	9	50*	1
CCN(CC)CC(=O)Nc1nc2ccc(OC)cc2s1	0	13	-15	1
Cc1nc2c(C(=O)Nc3ccc(Cl)cc3)snc2c(=O)[nH]1	0	0	0	1
COc1ccc(/C=C(\NC(=O)c2ccccc2)C(=O)NN)c(OC)c1	0	-13	-1	0
CC1=C/C(=N\S(=O)(=O)c2ccccc2)C=C(Cl)C1=O	0	4	-5	0
COC(=O)c1c(NC(=O)CSc2nnc3cc(C)c4ccccc4n23)sc2c1CCC(C)C2 (stereo not drawn)	0	0	-5	0

Screening results from PubChem.
